Results taken from PubChem BioAssay AID651791 (National Center for Advancing Translational Sciences (NCATS), 2012).
Records with an inconclusive call do not appear. Calls of active or inactive are those of the source. Calls come from the whole dose curve; as a rule, active = well fitted inhibition curve with a large enough effect; inconclusive = small, poorly fitted or top-dose-only effect; inactive = no such curve, though single readings can be large or run the other way.

Assay: InCell qHTS Assay for Inhibitors of the mTORC1 Signaling Pathway in MEF (Tsc2-/-, p53-/-) Cells: Hit Validation;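 note: phospho-S6 Ser235/236 signal normalized to propidium iodide cell count per well; nearly all actives have a fitted effect of over 75% in size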
Details: phospho-rpS6 immunofluorescence, 24 h; activity change, negative = inhibition: at 38.3 µM (top of the series)
Potency is the fitted concentration of half-maximal effect.

Point of comparison: O=C(Nc1ccccc1)N(Cc1cccc(Cl)c1)c1ccccn1, activity change, negative = inhibition -100%. Against it:
- CCCC1=Nc2cc(C(=O)NC3CCCC3)ccc2Sc2ccc(C)cc21 — the same, -100%
- COc1ccc(-c2n[nH]c3c2C(c2ccc(O)cc2)N(c2ccc(Br)cc2)C3=O)cc1 (configuration not stated) — the same, -100%
- Cc1ccc(NC(=O)Nc2cccs2)c(C)c1 — the same, -100%
- COc1cc(OC)cc(C(=O)NCCc2csc(-c3cccc(C)c3)n2)c1 — higher, 1.72%
- Fc1ccc(Nc2nc3nonc3nc2Nc2cccc(C(F)(F)F)c2)cc1 — the same, -100%
- CCN(CC)CCNC(=O)c1ccc(Cn2c(=O)c3cccn3c3cccnc32)cc1 — the same, -100%
- Cc1ccc(CN(Cc2ccco2)C(=O)c2cccc(C)c2)cc1 — the same, -100%
- CC(C)N(C(=O)Cn1cc(S(=O)(=O)Cc2ccc(Cl)cc2)c2ccccc21)C(C)C — the same, -100%
- CCOC(=O)C(Cc1c[nH]c2ccccc12)NC(=O)COc1ccc(Cl)cc1 (configuration not stated) — the same, -100%
- CCOc1ccc(-n2c(C)nc3c(cnn3-c3ccc(C)cc3)c2=O)cc1 — the same, -100%
- Cc1cccc(NC(c2cccc(Cl)c2)c2ccc3cccnc3c2O)n1 (configuration not stated) — the same, -100%
- COc1ccccc1NC(=O)C1=C(C)Nc2nc(SCc3ccccc3)nn2C1c1cccs1 (configuration not stated) — the same, -100%
- Oc1ccccc1Nc1nc(-c2ccccc2)c2cc(Cl)ccc2n1 — the same, -100%
- Cc1c(Cl)ccc2sc(NC(=O)c3ccc(S(=O)(=O)N4CCCc5ccccc54)cc3)nc12 — higher, -3.12%
- Cc1cccc(N2CCN(C(=O)c3ccc(CS(=O)c4cccc(Cl)c4)o3)CC2)c1C (configuration not stated) — higher, -17.3%
- CC(C)Cc1ccc(S(=O)(=O)N2CCC(c3ccncc3)CC2)cc1 — the same, -100%
- Cc1ccc(NC(=O)c2c(NC(=O)C(F)(F)F)sc3c2CCCCC3)cc1 — the same, -100%
- CCOc1ccc(CCNC(=O)CCc2c(C)nc3cc(-c4ccccc4OC)nn3c2C)cc1 — the same, -100%
- COc1cc(NC(=O)Cn2nc(C(F)(F)F)c3c2CCCC3)c(OC)cc1Cl — the same, -100%
- Cc1ccc2nc(/C(C#N)=C/c3ccc(-c4ccc(F)cc4F)o3)[nH]c2c1 — the same, -100%
- Cc1ccc2c(c1)C(=O)C(=O)N2Cc1ccc(OC(C)C)cc1 — higher, -16.8%
- COc1ccc(C(C(=O)Nc2ccc(C(C)C)cc2)N(C)C(=O)Cc2cccs2)cc1 (configuration not stated) — the same, -100%
- CCc1ccc(CN(Cc2ccco2)C(=O)c2cc(-c3ccc(C)c(F)c3)on2)cc1 — the same, -100%
- CCN(c1ccccc1)S(=O)(=O)c1cc(C(=O)Nc2ccc(Br)cc2)ccc1F — the same, -100%
- Cc1c(C(=O)OC2CCC(C)CC2)[nH]c2c1C(=O)CC(c1ccccc1Cl)C2 (configuration not stated) — the same, -100%
- CCn1c(CC2C(=O)N(C)c3ccc(Br)cc32)nc2ccccc2c1=O (configuration not stated) — the same, -100%
- CCOc1ccccc1NC(=O)Cn1c(=O)n(CCC(=O)NCc2ccc3c(c2)OCO3)c(=O)c2ccccc21 — the same, -100%
- COc1ccc(C(=O)N2CCN(C(=O)COc3ccc(Br)cc3)CC2)cc1OC — the same, -100%
- Cc1ccc(S(=O)(=O)c2nc(-c3ccco3)oc2SC(C)c2ccccc2)cc1 (configuration not stated) — the same, -100%
- O=C(c1ccc(CS(=O)c2ccccc2Cl)o1)N1CCN(c2cccc(C(F)(F)F)c2)CC1 (configuration not stated) — higher, -28.2%
- COc1cc(C(=O)NC(c2ccccc2Cl)c2cc(Cl)c3cccnc3c2O)cc(OC)c1OC (configuration not stated) — the same, -100%

For CCCOCc1cc(CN2CCN(c3ccccc3OC)CC2)c(O)c2ncccc12, the Potency was 11.7 µM (active).
In the case of CCNC(=O)c1c(NC(=O)c2nc(S(=O)(=O)CC)ncc2Cl)sc2c1CCCC2, the Potency is reported as 2.07 µM (active).
In the case of CCCCS(=O)(=O)c1oc(-c2cccs2)nc1S(=O)(=O)c1ccc(F)cc1, the Potency is reported as 3.29 µM (active).
In the case of CS(=O)(=O)c1ncc(Cl)c(C(=O)N(Cc2ccc(Cl)cc2)Cc2ccco2)n1, the Potency is reported as 3.29 µM (active).
With Cc1ccc(CS(=O)(=O)c2ncc(Cl)c(C(=O)Nc3nnc(C(C)C)s3)n2)cc1 the Potency was 6.56 µM (active).
